Compound activity deposited in PubChem BioAssay by National Center for Advancing Translational Sciences (NCATS).
D3 antag: qHTS of D3 Dopamine Receptor Antagonist: qHTS; D(3) dopamine receptor (Homo sapiens), P35462; D3R cells, DiscoveRx beta-arrestin luminescence, antagonist mode; active compounds read low; max response, negative = inhibition, %; 360,000 tested, 2.5% active; AID 652054, 2013; in the data active = max response below about -50%; inconclusive = no clear call, values can overlap the other calls; note: % is set by controls: 0 for no effect and ±100 for the full control effect
Target sequence (P35462 whole entry, looked up): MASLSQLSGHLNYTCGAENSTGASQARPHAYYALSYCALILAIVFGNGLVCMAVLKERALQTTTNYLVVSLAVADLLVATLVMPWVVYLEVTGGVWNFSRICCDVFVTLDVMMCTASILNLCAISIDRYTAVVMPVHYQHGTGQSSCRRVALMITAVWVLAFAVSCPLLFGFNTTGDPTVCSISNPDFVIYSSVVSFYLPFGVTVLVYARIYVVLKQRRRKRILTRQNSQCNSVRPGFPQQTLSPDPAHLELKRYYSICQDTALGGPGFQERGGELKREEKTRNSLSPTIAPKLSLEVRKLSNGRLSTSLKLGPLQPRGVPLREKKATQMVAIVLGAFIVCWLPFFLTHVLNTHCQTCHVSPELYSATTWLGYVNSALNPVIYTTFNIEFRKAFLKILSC
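Cells plated overnight at 1500 cells/well, then exposed to library compounds with dopamine controls for 90 minutes at 37 degrees C. DiscoveRx reagent added for 30–60 minutes at room temperature; luminescence read, quantitative HTS format.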
D3 ag: qHTS of D3 Dopamine Receptor Agonist: qHTS; D(3) dopamine receptor (Homo sapiens), P35462; D3R DiscoveRx beta-arrestin cells, luminescence, 90 min; max activation, %; 410,000 tested, 0.58% active; in the data active = max activation above about 30%; note: 0% is about no effect
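Cells at 1500/well, incubated overnight, then treated with pinned compounds (dopamine as control) for 90 min at 37 degrees C. DiscoveRx reagent added for 30 - 60 minutes at room temperature; luminescence read.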
HepG2 tox: qHTS for Inhibitors of TGF-b: Cytotox Counterscreen; AID 588856, 2011; HepG2 CAGA-GFP viability, ATP luminescence, 18 h; Potency, µM (series often up to 46.1 µM), inactives show top-dose activity change, negative = cytotoxicity, most hits filed as cytotoxic; 410,000 tested, 0.76% active; note: potency is the fitted concentration of half-maximal effect
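CellTiter-Glo luminescence gave cytotoxicity after 18 hours at 37 degrees C. The cells were HepG2 CAGA-GFP in 1% FBS DMEM, stimulated with 500 pg/mL TGF-beta after compound addition. %Activity was normalised to no-cell wells (complete cell-killing) and DMSO (no toxicity), and curves were fitted and classified.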
TGFb inhibitor: qHTS for Inhibitors of TGF-b. HepG2 CAGA-GFP TGF-b/SMAD3 reporter, GFP fluorescence, 18 h; TGF-beta stimulated, 500 pg/mL final. Potency, µM (doses to about 46.1 µM), for inactives: at the top dose activity, negative = inhibition, usual class: inhibitors. 410,000 tested, 1.2% active; note: potency is the fitted concentration of half-maximal effect; % is set by controls: 0 for no effect and ±100 for the full control effect; nearly all actives have a fitted effect of over 65% in size
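HEPG2 CAGA-GFP, 1000 cells/well; 2 h settle, 37 C; cpd via pin tool; TGF-b 500 pg/mL final; 18 h, 37 C; GFP imaging ex488/em500-530; %Activity normalised to -TGF-b and +DMSO controls; CRC fit, curve class.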
ATXN viability: Viability Counterscreen for Primary qHTS for Inhibitors of ATXN expression; S2 cells (HEK-293 line with an ATXN2-luciferase reporter) viability, CellTiter-Fluor protease fluorescence, 24 h; 400,000 tested, 0.49% active; Potency, µM (top dose mostly 56.7 µM), usual class: cytotoxic; note: potency is the fitted concentration of half-maximal effect; nearly all actives have a fitted effect of over 40% in size
ATXN2 expr inh: Primary qHTS for Inhibitors of ATXN expression | HEK-293 ATXN2-luciferase reporter, luminescence, 24 h | Potency, µM (highest dose often 57 µM), for the others: at the highest dose activity change, negative = inhibition, actives largely listed as inhibitors | 360,000 tested, 0.72% active | AID 1745845, 2022; note: potency is the fitted concentration of half-maximal effect; % is set by controls: 0 for no effect and ±100 for the full control effect; nearly all actives have a fitted effect of over 55% in size
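ATXN2-luciferase reporter cells (luciferase flanked by upstream and downstream ATXN2 gene portions) were treated 24 h at 37 °C with compounds at up to 57 uM. SteadyGlo luminescence gave expression; GF-AFC fluorescence gave viability.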
The depositor's hits bear a star; i = inactive; ? = inconclusive; nt = no result shown; [ ] = another dose, or the depositor's remark. Sampled rows, rich in hits. Any-hit rate of the full collection: about 4.7%. Unless noted, calls come from the whole dose curve; as a rule, active = well fitted curve in the direction sought with a large enough effect; inconclusive = small, poorly fitted or top-dose-only effect, or another doubt; inactive = no such curve, though single readings can be large; an effect the other way counts as inactive or inconclusive.

SMILES	D3 antag	D3 ag	HepG2 tox	TGFb inhibitor	ATXN viability	ATXN2 expr inh
Cc1ccc(S(=O)(=O)/N=C2/C=C(Sc3ncn[nH]3)C(=O)c3ccccc32)cc1	-104*	-22	2µM*	1µM*	?	?
O=C(NC1CCN(Cc2ccc(Cl)c(Cl)c2)CC1)c1ccccc1	-99*	-21	-2%	0%	i	-15%
COC(=O)c1[nH]c2cc(C)ccc2c1NC(=O)CN1CCc2cc(OC)c(OC)cc2C1	-67*	-17	-12%	36%	i	-12%
CCOc1ccccc1NC(=O)CSc1nnc(N)s1	nt	-12	2%	1%	i	-7%
CCN1/C(=C\C=C(C(C)=O)C(C)=O)Sc2ccccc21	7	0	9%	68%	i	18%
O=C(NC(=S)Nc1ccccc1)c1cc(-c2ccccc2)nc2ccccc12	-125*	-9	-2%	-10%	i	-12%
Cc1ccccc1OCc1n(CC(=O)OC2CC(C)CCC2C(C)C)c2ccccc2[n+]1C (centres undefined)	-14	-15	16µM*	7.9µM*	25µM*	?
CCN(C(=O)c1c(C)oc2ncn(CC(C)C)c(=O)c12)c1cccc(Cl)c1	nt	3	-14%	-8%	i	9%
CCC(C(=O)Nc1cc(OC)ccc1OC)n1nc(-c2ccccc2)c2c(c1=O)CCCC2 (centres undefined)	nt	-4	-20%	?	?	?
CC1(C(=O)NS(=O)(=O)c2ccc(Cl)cc2)CCN1C(=O)CCc1ccc(Cl)cc1Cl (centres undefined)	-52*	-15	-1%	0%	i	-5%
CC1CCCCN1CCCNc1ccc(C(CC(N)=O)NC(=O)Cc2ccc(Br)cc2)cc1[N+](=O)[O-] (centres undefined)	-52*	1	4%	?	?	6%
COc1ccccc1CNc1nc(-c2ccco2)nn1S(=O)(=O)c1ccc2ccccc2c1	nt	-4	-2%	-13%	nt	nt
CN1CCCCCC1C(=O)NCC1Cc2cc(-c3cnccn3)ccc2O1 (centres undefined)	nt	nt	nt	nt	i	nt
O=S(=O)(c1ccc(OCc2nc3ccccc3s2)c(Cl)c1)N1CCOCC1	-76*	-13	29%	0%	i	13%
CC(C)(C)c1nc(CN2CCOCC2)ccc1O	-18	-3	-12%	0%	i	-8%
Cc1ccc(CNc2ccc(-c3nc(-c4ccccn4)no3)cc2[N+](=O)[O-])cc1	nt	10	-19%	-9%	i	31%
CCCCN(CCCC)c1ccc(C(=O)c2ccccc2C(=O)O)c(O)c1	-81*	-9	-34%	?	i	14%
CC(C)(C)c1ccc(/C=N/Nc2nncn2N)cc1	?	-5	3.5µM*	-10%	i	-5%
CCCCCCCCN1[C@@H](CC(=O)OC)c2ccc(/C=C/C(=O)OC)cc2S1(=O)=O	nt	nt	-12%	-9%	nt	nt
CC(C)(C)c1ccc(C(=O)NC2=NC(c3cccc(F)c3)CC(=O)N2)cc1 (centres undefined)	nt	0	-2%	3%	i	7%
COc1ccc(-c2cccc3c2OC(CNC(=O)c2ccccc2-n2cccn2)C3)nn1 (centres undefined)	nt	nt	nt	nt	i	nt
CCc1nn2c(=O)cc(COC(=O)c3cccc(NC(=O)COc4ccccc4)c3)nc2s1	nt	-2	2%	11%	nt	nt
Cc1ccc2c(=O)cc(C(=O)Nc3cccc(Cl)c3C)oc2c1C	nt	0	-1%	-18%	i	-1%
COc1cc(OC)c(NC(=O)NCc2cccn2Cc2ccccc2)cc1Cl	nt	-21	0%	8.9µM*	?	?
CN(C)S(=O)(=O)c1ccc(Cl)c(NC(=O)CN2CCc3ccccc3C2)c1	2	74*	-26%	0%	i	?
SMILES	D3 antag	D3 ag	HepG2 tox	TGFb inhibitor	ATXN viability	ATXN2 expr inh
COC(=O)c1cccc(NS(=O)(=O)c2ccc(OC)c(OC)c2)c1C	21	10	3%	?	i	4%
COc1ccc(CCNc2oc(COc3ccc(Br)cc3)nc2C#N)cc1OC	7	2	-11%	?	?	?
O=C(Nc1cccc(Br)c1)N1CCC(CN2CCCCCC2)CC1	nt	-5	-17%	-3%	nt	nt
Cc1nn(C)c(Cl)c1CN1CCOc2ccc(CN3CCC(Oc4cccnc4)CC3)cc2C1	nt	nt	nt	nt	i	nt
CC(C)n1c(C=C[C@H](O)C[C@H](O)CC(=O)O)c(-c2ccc(F)cc2)c2ccccc21	nt	nt	nt	nt	nt	28%
Cc1ccc(-n2c(C)cc(C(=O)C(=O)Nc3ccccc3)c2C)c(C)c1	nt	-7	-34%	?	i	120%
COc1ccc(NC(=O)c2cccc3c(-c4cnn(C)c4)coc23)cc1	19	9	-20%	19%	i	-17%
O=C(Cc1cccs1)N1CCN(c2nc(-c3ccc(Cl)cc3)cs2)CC1	53	36*	-2%	-19%	i	-30%
COc1ccc(OC)c(/C=C/C(=O)N2C(=O)c3cccc(N)c3C2=O)c1	-65*	2	3%	?	i	?
CC(C)Nc1ccc(-c2nc(-c3ccco3)no2)cc1[N+](=O)[O-]	nt	-14	-9%	?	i	42%
CC(C)Oc1cc(F)ccc1-c1cc(C(=O)Nc2cccc(C(F)(F)F)c2)[nH]n1	0	1	-38%	?	28µM*	?
CCOC(=O)c1c(NC(=O)CSc2nnc3c(n2)[nH]c2ccc(F)cc23)sc(C(C)=O)c1C	-4	0	-18%	4%	i	0%
CCN(CC)C(=O)C1=C(C)N(Cc2ccc(C(C)(C)C)cc2)C(=O)C(CC(=O)NCC2CCCCC2)C1 (centres undefined)	-5	0	-40%	?	28µM*	?
CCOC(=O)C1(CC2CC2)CCN(Cc2cn(C)c3ccccc23)CC1	?	-12	-34%	-24%	?	-1%
COc1cccc(CNc2nc3ccccc3n2C)c1O	-57*	-16	-11%	-2%	i	0%
CC(C)(C)OC(=O)CNC(=O)c1[nH]cnc1C(=O)NCCCCCNC(=O)OC(C)(C)C	74	55*	-18%	-24%	?	?
O=C(Nc1ccccc1N1CCOCC1)c1ccccc1[N+](=O)[O-]	20	8	3%	14%	i	-4%
CCc1ccccc1OCC(=O)Nc1ccc(S(N)(=O)=O)cc1	6	-23	-6%	2%	i	-1%
COc1cccc(/C=C/C2=CC(C)(C)NC(=S)N2)c1	-7	-13	13µM*	-14%	i	4%
CCCC[C@@H]1CNC(=O)C(=O)N1CCCc1cc(OC)c(OC)c(OC)c1	32	30*	-1%	?	i	-1%
